Screening data as filed in PubChem BioAssay.
The list is not random: actives were taken first. Their share in the collection is about 19%.
HT1080NT lethal = qHTS for induction of synthetic lethality in tumor cells producing 2HG: qHTS for the HT-1080-NT fibrosarcoma cell line. HT-1080-NT fibrosarcoma viability, CellTiter-Glo ATP luminescence, 48 h. Potency, µM (highest dose often 46.1 µM), without a hit: at the top dose activity, negative = less viability, hits mostly cytotoxic. 1.6% of 360,000 active. AID 686970, 2013;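 note: NT is the 2HG producing partner of a matched IDH1 knockdown line; potency is the fitted concentration of half-maximal effect; 0% = DMSO-treated cells and -100% = media-only wells without cells; nearly all actives have a fitted effect of over 55% in size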
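Viability by CellTiter-Glo luminescence after 48 h compound exposure at 37C of HT-1080-NT cells (750/well, RPMI, 5% FBS). % activity scaled between DMSO wells and medium-only wells, then curve-fitted and categorized by curve class.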
IL-1B inflam inh = qHTS for Inhibitors of Inflammasome Signaling: IL-1-beta AlphaLISA Primary Screen; THP-1 LPS/ATP IL-1B secretion, AlphaLISA, 16 h; stronger effect = lower value; 4.7% of 360,000 active; activity change, % at 57.5 µM; in the data active = activity change below about -50%; inconclusive = mostly about -30% to -49%
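Secreted IL-1B measured by AlphaLISA bead assay after 16 h compound exposure of THP-1 cells; compounds (final up to 57.5 uM) added 1 h before LPS (250 ng/mL) and ATP (1.25 mM) stimulation; lower signal means less secretion.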
HT1080 IDH1KD tx = qHTS for induction of synthetic lethality in tumor cells producing 2HG: qHTS for the HT-1080-IDH1KD cell line | HT-1080 IDH1 knockdown viability, ATP luminescence, 48 h | Potency, µM (top dose mostly 46.1 µM), for inactives: at the top dose activity, negative = toxicity, hits mostly cytotoxic | 2% of 360,000 active;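 note: potency is the fitted concentration of half-maximal effect; 0% = DMSO wells and -100% = cell-free medium wells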
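HT-1080-IDH1KD cells (IDH1 knocked down), 750/well in RPMI with 5% FBS, treated with compound 48 h at 37 degrees C. Viability by CellTiter-Glo luminescence, normalised to DMSO and no-cell wells; concentration-response curves classed.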
uPA generation = qHTS for Inhibitors of Cell Surface uPA Generation | cell surface uPA generation assay, qHTS | Potency, µM (top dose mostly 38.3 µM), inactives show top-dose activity change, negative = inhibition, hits mostly inhibitors | 0.31% of 330,000 active | AID 540303, 2011; active = well fitted inhibition curve with a large enough effect; inconclusive = small, poorly fitted or top-dose-only effect; inactive = no such curve, though single readings can be large or run the other way; tested in mouse RAW 264.7 cells; note: potency is the fitted concentration of half-maximal effect; nearly all actives have a fitted effect of over 55% in size
TDP1 cell CPT = qHTS for Inhibitors of human tyrosyl-DNA phosphodiesterase 1 (TDP1): qHTS in cells in presence of CPT; chicken DT40 Tdp1-/-;hTDP1 cells + 20 nM CPT, ATP luminescence, 48 h; Potency, µM (top dose mostly 46.2 µM), for the others: top-dose activity change, negative = growth inhibition, usual class: inhibitors; 12% of 420,000 active; AID 686979, 2013; note: potency is the fitted concentration of half-maximal effect; nearly all actives have a fitted effect of over 55% in size
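Chicken DT40 Tdp1-/- cells complemented with human TDP1, 400 cells/well, exposed to compounds plus 20 nM camptothecin for at least 48 h at 37 C; viability read as ATP content by CellTiter-Glo luminescence.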
DT40 TDP1 no CPT = qHTS for Inhibitors of human tyrosyl-DNA phosphodiesterase 1 (TDP1): qHTS in cells in absence of CPT; DT40 Tdp1-/- hTDP1 cells, no CPT, ATP luminescence, 48 h; 15% of 420,000 active; AID 686978, 2013; Potency, µM (series often up to 46.2 µM), for the others: at the top dose activity change, negative = growth inhibition, most hits filed as inhibitors; note: potency is the fitted concentration of half-maximal effect; nearly all actives have a fitted effect of over 55% in size
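DT40 Tdp1-/-;hTDP1 cells, no CPT (DMSO vehicle only), 400 cells/well; compounds pin-transferred; ≥48 hr, 37 °C; CellTiter-Glo 30 min RT dark, luminescence read.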
Numbers without * were called inactive; ? = inconclusive; . = no result shown; [ ] = remark or other dose. Unless noted, calls come from the whole dose curve; as a rule, active = well fitted curve in the direction sought with a large enough effect; inconclusive = small, poorly fitted or top-dose-only effect, or another doubt; inactive = no such curve, though single readings can be large; an effect the other way counts as inactive or inconclusive. Unless noted, % is set by controls: 0 for no effect and ±100 for the full control effect.

SMILES	HT1080NT lethal	IL-1B inflam inh	HT1080 IDH1KD tx	uPA generation	TDP1 cell CPT	DT40 TDP1 no CPT
S=C(NN=C1CCCCCC1)Nc1ccc(Cl)cc1	?	1	10%[9.24 µM]	-18%	29µM*	29µM*
O=C(N/N=C/c1ccc(O)cc1O)c1ccc(CN2C(=O)c3cccc4cccc2c34)cc1	?	119	?	-16%	4.6µM*	3.7µM*
Cc1ccc2oc(Nc3nc(-c4ccccc4)cc(=O)[nH]3)nc2c1	-4%	.	?	-16%	3.3µM*	4.6µM*
CC(OC(=O)COc1ccc(C#N)cc1)C(=O)Nc1ccc(Cl)cn1 (configuration not stated)	1%	1	7%	6%	-1%	-5%
COc1ccc(C(=O)C[C@@H]2OC[C@H](C)N2S(=O)(=O)c2ccc(C)cc2)cc1OC	0%	3	-5%	.	?	18µM*
Cc1cccc(N2CCN(C(=O)c3cn(CC(C)C)c(=O)c4c3c3ccccc3n4C)CC2)c1C	.	.	.	.	8.2µM*	5.2µM*
CCOc1ccc(NC(=O)c2ccc3c(c2)CCN3S(=O)(=O)CC)cc1	.	.	.	.	-11%	?
COc1cccc(Cn2cnc3c(NS(=O)(=O)c4cccc(Cl)c4Cl)c(C)c(C)cc32)c1	-1%	?	-27%	-3%	21µM*	23µM*
COc1ccc(/C=C/C(=O)C2(O)CCCCC2)cc1OC	?	-91*	?	-15%	?	?
O=C(NCc1nnnn1-c1ccc(F)c(F)c1)c1cc2ccccc2o1	-1%	-23	0%	-3%	-7%	-12%
Cc1csc(=O)n1CCC(=O)OCC(=O)NNC(=O)c1ccccc1	19%	6	17%	2%	3%	-4%
Fc1cccc(Cl)c1CSc1nnc(-c2ccncc2)o1	0%	11	-7%	5%	-11%	-9%
CC(=O)Oc1oc(-c2ccccc2)nc1C=Nc1ccc(N(C)C)cc1	18%	16	23%	2%	?	?
CCN1C(=NCCc2ccccn2)N[C@@H](c2cccc(F)c2)C(C(=O)OC)=C1C	-2%	-15	4%	-7%	-22%	?
CCN1CCCC1CNC(=O)c1cnn(-c2nccc(-c3ccccc3OC)n2)c1-c1ccco1 (configuration not stated)	.	.	.	.	?	7.3µM*
Cc1c(C(=O)N(Cc2ccco2)Cc2ccccc2Cl)oc2ccc(F)cc12	.	.	.	.	?	15µM*
COc1ccccc1N1CCN(C(=O)c2oc3c(c2C)C(=O)CC(C)(C)C3)CC1	-5%	-6	-2%	-12%	15µM*	6.5µM*
COc1ccc(N2CC(NC(=O)c3ccco3)CC2=O)cc1OC (configuration not stated)	.	.	.	.	-17%	-2%
Cc1ccc(C(=O)NCCc2ccc(S(N)(=O)=O)cc2)cc1-n1cnc2cccnc21	.	.	.	.	-23%	-20%
O/N=C/c1ccccc1Oc1ccc(Cl)cc1	-9%	-13	-8%	13%	?	16µM*
COc1cc2c(cc1OC)C(O)C(O)(CO)C(C(=O)O)C2c1cc(OC)c(OC)c(OC)c1 (configuration not stated)	28%	-4	20%	3%	-1%	-5%
CC(=O)N1CCC2(CC1)C/C(=N\NC(=S)Nc1ccccc1F)c1cc(O)ccc1O2	?	-76*	?	4%	-18%	-14%
C[n+]1c(/C=C/c2ccnc3ccccc23)cc(/C=C/c2ccnc3ccccc23)c2ccccc21	.	.	.	.	5µM*	2.5µM*
COc1ccc(C(=O)/C(C#N)=N/Nc2cccc([N+](=O)[O-])c2)cc1	?	-13	23µM*	?	5.8µM*	4.1µM*
CCc1nc(Nc2ccc(N3CCN(C(C)=O)CC3)cc2)c2oc3ccccc3c2n1	-9%	-28	-22%	-4%	21µM*	13µM*
SMILES	HT1080NT lethal	IL-1B inflam inh	HT1080 IDH1KD tx	uPA generation	TDP1 cell CPT	DT40 TDP1 no CPT
COc1ccc(S(=O)(=O)Nc2ccc3c(c2)OCCO3)cc1OC	-1%	14	6%	-2%	12%	-2%
COc1ccccc1N1C(=O)CC(Sc2ccccc2N)C1=O (configuration not stated)	-1%	14	-4%	-3%	-18%	?
Cc1cc(SCC(=O)Nc2cccc(S(=O)(=O)NC3=NCCCCC3)c2)c(C)cc1Br	?	-64*	13µM*	-18%	15%	?
O=C(CCNC(=O)c1ccco1)NCCN1C(=O)S/C(=C\c2ccc(F)cc2)C1=O	-2%	-28	-7%	-13%	?	?
CC(C)Oc1ccc(CNC(=O)CCC(=O)N2CC(C)Sc3ccccc32)cc1 (configuration not stated)	19%	0	-3%	-12%	16µM*	?
CCC(C)NC(=O)c1ccc2c(c1)N(Cc1ccccc1)C(=O)c1ccccc1S2(=O)=O (configuration not stated)	.	.	.	.	?	-20%
CC(/C=C1\SC(=S)N(NC(=O)c2ccncc2)C1=O)=C\c1ccccc1	-2%	-79*	-5%	1%	-1%	3%
COc1ccc(CNC(=O)c2cnn3c(C)c(Cc4c(F)cccc4Cl)c(C)nc23)cc1	.	.	.	.	12µM*	21µM*
O=C(CCn1cnc(-c2ccccc2)c1-c1ccccc1)N/N=C/c1ccc(O)cc1	?	32	?	?	?	?
COc1ccc(-n2c(C)cc(C(=O)CSc3nn4c(=O)c(C(C)(C)C)nnc4s3)c2C)cc1	-8%	24	-3%	0%	?	?
NCCCC[C@H]1CNC(=S)N1CCCCC1CCCCC1	-17%	-2	-15%	-7%	9.2µM*	7.3µM*
CCOC(=O)c1ccc(NC(=O)c2cc3c(s2)CCC3)cc1	12%	17	9%	3%	8%	?
CCOc1ccc(C(=O)OCC(=O)Nc2ccc(SC(F)F)cc2)cc1OCC	-1%	0	-2%	5%	-20%	-21%
O=C(c1ccc(Cl)cc1)N1CCN(c2ccnc3cc(Cl)ccc23)CC1	?	-92*	-28%	-1%	?	13µM*
